The structures appear in SMILES notation. Results filed as inconclusive are left out. Entries that show only a call come without a potency. Active and inactive are the calls of the source. Calls come from the whole dose curve; as a rule, active = well fitted inhibition curve with a large enough effect; inconclusive = small, poorly fitted or top-dose-only effect; inactive = no such curve, though single readings can be large or run the other way.

Sequence of Nuclear receptor ROR-gamma (Homo sapiens) (P51449 whole entry, looked up): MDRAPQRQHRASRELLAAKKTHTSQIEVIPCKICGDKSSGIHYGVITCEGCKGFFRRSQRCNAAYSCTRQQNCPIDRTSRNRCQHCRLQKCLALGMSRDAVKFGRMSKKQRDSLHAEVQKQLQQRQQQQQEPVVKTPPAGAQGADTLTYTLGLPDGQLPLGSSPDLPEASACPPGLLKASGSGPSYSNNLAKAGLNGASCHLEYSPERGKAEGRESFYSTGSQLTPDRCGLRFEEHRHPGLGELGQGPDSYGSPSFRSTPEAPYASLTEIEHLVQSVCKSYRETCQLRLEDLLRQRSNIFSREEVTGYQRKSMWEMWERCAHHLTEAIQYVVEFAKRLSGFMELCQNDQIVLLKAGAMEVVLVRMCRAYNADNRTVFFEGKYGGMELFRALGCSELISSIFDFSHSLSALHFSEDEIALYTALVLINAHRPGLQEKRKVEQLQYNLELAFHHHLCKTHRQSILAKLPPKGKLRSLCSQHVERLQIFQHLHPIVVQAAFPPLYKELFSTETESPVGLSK

The assay deals with Nuclear receptor ROR-gamma (Homo sapiens) (UniProt P51449). Description: qHTS assay for small molecule antagonists of the retinoid-related orphan receptor gamma (ROR-gamma) signaling pathway (AID 651802). Note: nearly all actives have a fitted effect of over 60% in size. Conditions: ROR-gamma antagonist cell reporter assay; series mostly up to 92.2 µM. From the text:
National Center for Advancing Translational Sciences [NCATS]
NIH Chemical Genomics Center [NCGC]
National Institutes of Environmental Health Sciences [NIEHS]
National Toxicology Program [NTP]
Nuclear steroid hormone receptors are involved in many biological processes including inflammatory responses, cell proliferation, and apoptosis. Environmental factors or compounds disrupting these nuclear receptor pathways and gene expression may promote susceptibility to immunotoxicants and autoimmune diseases. One important group of these expression factors are the retinoid-related orphan receptors. To assess compounds that may interfere with the retinoid-related orphan receptor gamma (ROR-gamma) transcription factor, a cell-based luciferase assay was used.
The CHO cell-based assay utilizes a TET-inducible ROR expression factor and ROR response element-LUC reporter gene. Reporter activity was induced using doxycycline and measured after 16hr incubation. Luminescence was read using Viewlux (PerkinElmer), where a decrease in reporter activity would show a decrease in luminescence.
1,000 cells in 4 uL/well were dispensed into white wall/solid bottom 1536-well plates using a Multidrop Combi (Thermo Scientific) dispenser. Following transfer of 23 nL compound or DMSO vehicle by a pin tool, the plates were treated with 1 ul doxycycline to induce reporter gene activity. After 16hr incubation at 37C and 5% CO2, 5uL one-glo (promega) was added to each plate and following 30 min incubation at room temperature, luminescence was quantified on a ViewLux (PerkinElmer) plate reader.
As for `Clc1cc(Cl)c(Cl)c(Cl)c1Cl`, the Potency result was “inactive”.

For `CCO`, the Potency entry is “inactive”.

Consider `c1ccc2c(c1)c1cccc3ccc4cccc2c4c31`, for which the Potency result is “inactive”.

As to `O=[N+]([O-])c1cccc(Cl)c1Cl`, the Potency entry was “inactive”.

In the case of `COc1ccc(/C=C/c2cc(OC)cc(=O)o2)cc1`, the Potency result is “inactive”.

In the case of `Cc1c(N=C=O)cccc1N=C=O`, the Potency entry is “inactive”.

As to `Nc1ccc(Cl)cc1Cl`, the Potency entry is “inactive”.

Regarding `CN(C)C=O`, the Potency entry was “inactive”.

For the compound `CCO[Si](CCCN)(OCC)OCC`, the Potency result is “inactive”.

As to `C1OCOCO1`, the Potency result was “inactive”.

As for `CC1(C)CC(N=C=O)CC(C)(CN=C=O)C1` (stereo not given), the Potency result is “inactive”.

Regarding `CCC(C)c1ccccc1O` (stereo not given), the Potency entry is “inactive”.

Take `CCCCCCCCCCCC(=O)O`: the Potency result was “inactive”.

As to `COc1ccc2nc(N)sc2c1`, the Potency result was “inactive”.

As to `S=C1NC=NC2N=CNC12` (stereo not given), the Potency result is “inactive”.

Take `Cc1ccc([N+](=O)[O-])cc1N`: the Potency result was “inactive”.

`CC1=CC(C)(C)Nc2ccccc21`: the Potency entry is “inactive”.

Turning to `CCCCCCCCCCCCCCC1CO1` (stereo not given), the Potency result is “inactive”.

For the compound `NC1=NC(S)C2N=CN=C2N1` (stereo not given), the Potency result is “inactive”.

With `C=CC(=C)CCC=C(C)C`, the Potency entry is “inactive”.

`CCCN(CCC)C(=O)SCC`: the Potency result was “inactive”.

Regarding `O=C(O)c1ccccc1C(c1ccc(O)cc1)c1ccc(O)cc1`, the Potency result is “inactive”.

As for `CC(C)=CCCC(C)CCO` (stereo not given), the Potency entry is “inactive”.

For `CCCCOCCO`, the Potency result is “inactive”.

For the compound `CC12CCC(CC1=O)C2(C)C` (stereo not given), the Potency result is “inactive”.

In the case of `CCCCCCCCCCCCCC(=O)O`, the Potency entry was “inactive”.

On to `COc1cc(/C=C/c2ccccc2)oc(=O)c1`, for which the Potency result was “inactive”.

Regarding `O=C(/C=C/c1ccc(O)c(O)c1)O[C@@H](C(=O)O)[C@@H](OC(=O)/C=C/c1ccc(O)c(O)c1)C(=O)O`, the Potency entry is “inactive”.

For the compound `O=C(O)c1ccc(O)cc1O`, the Potency entry was “inactive”.

In the case of `ClCCCl`, the Potency entry was “inactive”.

In the case of `O=S(=O)(O)c1ccccc1`, the Potency result is “inactive”.

On to `C/C=C\c1ccc(OC)cc1`, for which the Potency result was “inactive”.

With `CC(=O)OC/C=C(\C)CCC=C(C)C`, the Potency entry was “inactive”.

On to `Clc1cc(Cl)c(Cl)cc1Cl`, for which the Potency result was “inactive”.

`C=CCOC(=O)c1ccccc1C(=O)OCC=C`: the Potency result is “inactive”.

In the case of `COC(=O)CCCCC(=O)OC`, the Potency result is “inactive”.

On to `c1ccccc1`, for which the Potency entry was “inactive”.

On to `C=Cc1ccccc1Cl`, for which the Potency result is “inactive”.

With `COCC(=O)O`, the Potency entry was “inactive”.

On to `C=CCc1ccc(OC)c(OC)c1`, for which the Potency entry was “inactive”.

(Values after PubChem BioAssay (NCATS).)
